# In paper PMC9911399, “Two distinct binding modes provide the RNA-binding protein RbFox with extraordinary sequence specificity”:
# Substitutions are numbered along the chain they refer to; changes in the protein carry UniProt numbers. In all, about 16,000 sequences were measured (“ka relative to ugcaugu”: median about 0.0091, highest 2% from about 0.032 on). Only a selection was taken, and the highest values are over-represented in it overall.
# T1: RBFOX1 RRM (Homo sapiens, UniProt Q9NWB1 109-208)
# T1 sequence: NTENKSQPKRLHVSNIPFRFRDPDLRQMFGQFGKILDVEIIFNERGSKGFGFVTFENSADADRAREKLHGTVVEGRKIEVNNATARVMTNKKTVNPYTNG
# B1: UAACCGC (DNA:RNA)
# RNA: GGGAGACCGGAAUUCAGAUUGUCCUAACCGCUUAAAUCCCGUCGUAGCCACCA
# DNA 1: CAATCTGAATTCCGGTCTCCC
# DNA 2: TGGTGGCTACGACGGGATT
# B2: CAACUUU (DNA:RNA)
# RNA: B1 RNA with U25C, C29U, G30U, C31U
# DNA 1: CAATCTGAATTCCGGTCTCCC
# DNA 2: TGGTGGCTACGACGGGATT
# B3: UUGCAAU (DNA:RNA)
# RNA: B1 RNA with A26U, A27G, C29A, G30A, C31U
# DNA 1: CAATCTGAATTCCGGTCTCCC
# DNA 2: TGGTGGCTACGACGGGATT
# B4: CACCGUG (DNA:RNA)
# RNA: B1 RNA with U25C, A27C, C29G, G30U, C31G
# DNA 1: CAATCTGAATTCCGGTCTCCC
# DNA 2: TGGTGGCTACGACGGGATT
# B5: AGUCCAG (DNA:RNA)
# RNA: B1 RNA with U25A, A26G, A27U, G30A, C31G
# DNA 1: CAATCTGAATTCCGGTCTCCC
# DNA 2: TGGTGGCTACGACGGGATT
# B6: AGGCAGA (DNA:RNA)
# RNA: B1 RNA with U25A, A26G, A27G, C29A, C31A
# DNA 1: CAATCTGAATTCCGGTCTCCC
# DNA 2: TGGTGGCTACGACGGGATT
# B7: AGAGAAG (DNA:RNA)
# RNA: B1 RNA with U25A, A26G, C28G, C29A, G30A, C31G
# DNA 1: CAATCTGAATTCCGGTCTCCC
# DNA 2: TGGTGGCTACGACGGGATT
# B8: ACCGGGU (DNA:RNA)
# RNA: B1 RNA with U25A, A26C, A27C, C28G, C29G, C31U
# DNA 1: CAATCTGAATTCCGGTCTCCC
# DNA 2: TGGTGGCTACGACGGGATT
# B9: GUCGGGU (DNA:RNA)
# RNA: B1 RNA with U25G, A26U, A27C, C28G, C29G, C31U
# DNA 1: CAATCTGAATTCCGGTCTCCC
# DNA 2: TGGTGGCTACGACGGGATT
# B10: GGGAGUU (DNA:RNA)
# RNA: GGGAGACCGGAAUUCAGAUUGUCCGGGAGUUUUAAAUCCCGUCGUAGCCACCA
# DNA 1: CAATCTGAATTCCGGTCTCCC
# DNA 2: TGGTGGCTACGACGGGATT
# B11: GUUUGGG (DNA:RNA)
# RNA: B10 RNA with G26U, G27U, A28U, U30G, U31G
# DNA 1: CAATCTGAATTCCGGTCTCCC
# DNA 2: TGGTGGCTACGACGGGATT
# B12: GUCCGGG (DNA:RNA)
# RNA: B10 RNA with G26U, G27C, A28C, U30G, U31G
# DNA 1: CAATCTGAATTCCGGTCTCCC
# DNA 2: TGGTGGCTACGACGGGATT
# B13: CCGGGUU (DNA:RNA)
# RNA: B10 RNA with G25C, G26C, A28G
# DNA 1: CAATCTGAATTCCGGTCTCCC
# DNA 2: TGGTGGCTACGACGGGATT
# B14: CGGGUUU (DNA:RNA)
# RNA: B10 RNA with G25C, A28G, G29U
# DNA 1: CAATCTGAATTCCGGTCTCCC
# DNA 2: TGGTGGCTACGACGGGATT
# B15: GGGUUGU (DNA:RNA)
# RNA: B10 RNA with A28U, G29U, U30G
# DNA 1: CAATCTGAATTCCGGTCTCCC
# DNA 2: TGGTGGCTACGACGGGATT
# B16: GGGUUUG (DNA:RNA)
# RNA: B10 RNA with A28U, G29U, U31G
# DNA 1: CAATCTGAATTCCGGTCTCCC
# DNA 2: TGGTGGCTACGACGGGATT
# B17: GGGUUUU (DNA:RNA)
# RNA: B10 RNA with A28U, G29U
# DNA 1: CAATCTGAATTCCGGTCTCCC
# DNA 2: TGGTGGCTACGACGGGATT
# B18: GGAGUUU (DNA:RNA)
# RNA: B10 RNA with G27A, A28G, G29U
# DNA 1: CAATCTGAATTCCGGTCTCCC
# DNA 2: TGGTGGCTACGACGGGATT
# B19: GGGGAGU (DNA:RNA)
# RNA: B10 RNA with A28G, G29A, U30G
# DNA 1: CAATCTGAATTCCGGTCTCCC
# DNA 2: TGGTGGCTACGACGGGATT
# B20: UAAUAUG (DNA:RNA)
# RNA: B1 RNA with C28U, C29A, G30U, C31G
# DNA 1: CAATCTGAATTCCGGTCTCCC
# DNA 2: TGGTGGCTACGACGGGATT
# B21: AGGACGU (DNA:RNA)
# RNA: B10 RNA with G25A, G29C, U30G
# DNA 1: CAATCTGAATTCCGGTCTCCC
# DNA 2: TGGTGGCTACGACGGGATT
# B22: GAUCGUC (DNA:RNA)
# RNA: B10 RNA with G26A, G27U, A28C, U31C
# DNA 1: CAATCTGAATTCCGGTCTCCC
# DNA 2: TGGTGGCTACGACGGGATT
# B23: AUUACAA (DNA:RNA)
# RNA: B10 RNA with G25A, G26U, G27U, G29C, U30A, U31A
# DNA 1: CAATCTGAATTCCGGTCTCCC
# DNA 2: TGGTGGCTACGACGGGATT
# B24: CCUAUUU (DNA:RNA)
# RNA: B10 RNA with G25C, G26C, G27U, G29U
# DNA 1: CAATCTGAATTCCGGTCTCCC
# DNA 2: TGGTGGCTACGACGGGATT
# B25: CUUAUAA (DNA:RNA)
# RNA: B10 RNA with G25C, G26U, G27U, G29U, U30A, U31A
# DNA 1: CAATCTGAATTCCGGTCTCCC
# DNA 2: TGGTGGCTACGACGGGATT
# B26: CGGGUAA (DNA:RNA)
# RNA: B10 RNA with G25C, A28G, G29U, U30A, U31A
# DNA 1: CAATCTGAATTCCGGTCTCCC
# DNA 2: TGGTGGCTACGACGGGATT
# B27: CAGCGAG (DNA:RNA)
# RNA: B10 RNA with G25C, G26A, A28C, U30A, U31G
# DNA 1: CAATCTGAATTCCGGTCTCCC
# DNA 2: TGGTGGCTACGACGGGATT
# B28: GCGGGUU (DNA:RNA)
# RNA: B10 RNA with G26C, A28G
# DNA 1: CAATCTGAATTCCGGTCTCCC
# DNA 2: TGGTGGCTACGACGGGATT
# B29: GGGGUUU (DNA:RNA)
# RNA: B10 RNA with A28G, G29U
# DNA 1: CAATCTGAATTCCGGTCTCCC
# DNA 2: TGGTGGCTACGACGGGATT
# B30: GGGGGUU (DNA:RNA)
# RNA: B10 RNA with A28G
# DNA 1: CAATCTGAATTCCGGTCTCCC
# DNA 2: TGGTGGCTACGACGGGATT
# B31: GGGGGGU (DNA:RNA)
# RNA: B10 RNA with A28G, U30G
# DNA 1: CAATCTGAATTCCGGTCTCCC
# DNA 2: TGGTGGCTACGACGGGATT
# B32: GCGGGGU (DNA:RNA)
# RNA: B10 RNA with G26C, A28G, U30G
# DNA 1: CAATCTGAATTCCGGTCTCCC
# DNA 2: TGGTGGCTACGACGGGATT
# B33: CCGGGGU (DNA:RNA)
# RNA: B10 RNA with G25C, G26C, A28G, U30G
# DNA 1: CAATCTGAATTCCGGTCTCCC
# DNA 2: TGGTGGCTACGACGGGATT
# B34: CGGGGGU (DNA:RNA)
# RNA: B10 RNA with G25C, A28G, U30G
# DNA 1: CAATCTGAATTCCGGTCTCCC
# DNA 2: TGGTGGCTACGACGGGATT
# B35: GGUUUUU (DNA:RNA)
# RNA: B10 RNA with G27U, A28U, G29U
# DNA 1: CAATCTGAATTCCGGTCTCCC
# DNA 2: TGGTGGCTACGACGGGATT
# B36: CGGGGUU (DNA:RNA)
# RNA: B10 RNA with G25C, A28G
# DNA 1: CAATCTGAATTCCGGTCTCCC
# DNA 2: TGGTGGCTACGACGGGATT
# Target: T1, RBFOX1 RRM
# Assay: EMSA; HiTS-Eq, 1 nM pool, 10 min; buffer printed only for the single-RNA assays: 10 mM Tris pH 7.5, 150 mM NaCl, 3.4 mM EDTA, 0.001% NP-40, 30 C
# Conditions: tags: His6 N-terminal (pET28a); label: 5' 32P
# Method in brief: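 A pool of RNA with 7 randomized nucleotides, 5′-radiolabelled and with DNA-annealed flanks, was equilibrated at 1 nM for 10 min in 50 µL with purified RbFox RRM, wild type or mutant, across increasing protein concentrations. Free RNA was separated by 8% native PAGE, excised, reverse-transcribed, barcoded by PCR and sequenced. Relative association constants were obtained from read-count changes of each RNA species versus the control reaction and normalised to the cognate motif.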
row,Binder,binding signal
1,B1,0.0039 KA relative to UGCAUGU
2,B2,0.000994 KA relative to UGCAUGU
3,B3,0.0162 KA relative to UGCAUGU
4,B4,0.0057 KA relative to UGCAUGU
5,B5,0.00711 KA relative to UGCAUGU
6,B6,0.00971 KA relative to UGCAUGU
7,B7,0.00984 KA relative to UGCAUGU
8,B8,0.013 KA relative to UGCAUGU
9,B9,0.0137 KA relative to UGCAUGU
10,B10,0.0324 KA relative to UGCAUGU
11,B11,0.0128 KA relative to UGCAUGU
12,B12,0.00708 KA relative to UGCAUGU
13,B13,0.0196 KA relative to UGCAUGU
14,B14,0.0393 KA relative to UGCAUGU
15,B15,0.0284 KA relative to UGCAUGU
16,B16,0.0349 KA relative to UGCAUGU
17,B17,0.0323 KA relative to UGCAUGU
18,B18,0.0247 KA relative to UGCAUGU

row,Binder,binding signal
1,B19,0.0316 KA relative to UGCAUGU
2,B20,0.0114 KA relative to UGCAUGU
3,B21,0.0265 KA relative to UGCAUGU
4,B22,0.0199 KA relative to UGCAUGU
5,B23,0.000272 KA relative to UGCAUGU
6,B24,0.00115 KA relative to UGCAUGU
7,B25,0.00174 KA relative to UGCAUGU
8,B26,0.0192 KA relative to UGCAUGU
9,B27,0.00935 KA relative to UGCAUGU
10,B28,0.0192 KA relative to UGCAUGU
11,B29,0.046 KA relative to UGCAUGU
12,B30,0.0471 KA relative to UGCAUGU
13,B31,0.0254 KA relative to UGCAUGU
14,B32,0.0285 KA relative to UGCAUGU
15,B33,0.0122 KA relative to UGCAUGU
16,B34,0.0227 KA relative to UGCAUGU
17,B35,0.00799 KA relative to UGCAUGU
18,B36,0.0339 KA relative to UGCAUGU
